Assay results taken from PubChem BioAssay (NCI).
The panel holds about 83,000 compounds, 20% with a hit somewhere; the sample as a whole holds those more often.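 Cells were grown in 96-well plates and exposed to the test compound at a single concentration for 48 hours; results are reported as percent growth, with values below 10 considered active.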 A number with no mark means an inactive call. Active and inactive are the calls of the source.

These compounds were tested on MDA-MB-468 breast (assay: NCI-60 one-dose screen, 48 h (100 = growth as untreated, 0 = no growth, -100 = all killed)). Conditions: 1 µM.
Procedure: Growth inhibition of the MDA-MB-468 human Breast tumor cell line is measured as a screen for anti-cancer activity. Cells are grown in 96 well plates and exposed to the test compound for 48 hours. Compounds are tested at a single concentration, which is 10^-5 M for most compounds. The reported endpoint is percent growth (GI% or GIPRCNT), where numbers from 0 - 100% represent growth inhibition, and numbers from -100% - 0 represent cell death. For example, a value of 40 represents 60% growth inhibition. A value of 0 means no net growth occurred over the course of the experiment. A value of -40 indicates 40% of cells at the beginning of the experiment died by the end of the experiment. A value of -100 means all cells are dead at the end of the experiment.
NCI-60 Human Tumor Cell Lines Screen was performed using the standard one-dose NCI protocol, which is described in more detail at https://dtp.cancer.gov/discovery_development/nci-60/default.htm.
Compounds with GIPRCNT values below 10 were considered active. Activity score was based on GIPRCNT using the following formula: […]
Score is 0 for GIPRCNT values of 100 or above, 50 for GIPRCNT values of 0, and 100 for GIPRCNT values of -100.

SMILES | growth
CC/C(=C(/c1ccc(O)cc1)c1ccc(OCCN(C)C(=O)COCCOCCNC(=O)Cc2ccc3c(c2)CN([C@@H]2CCC(=O)NC2=O)C3=O)cc1)c1ccccc1 | 1.33% (active)

Same assay, conditions: 10 µM

SMILES | growth
CC/C(=C(/c1ccc(O)cc1)c1ccc(OCCN(C)C(=O)COCCOCCNC(=O)Cc2ccc3c(c2)CN([C@@H]2CCC(=O)NC2=O)C3=O)cc1)c1ccccc1 | -15.7% (active)

Same assay, conditions: 10 µM unless noted

SMILES | growth
O=C(N/N=C/c1c[nH]c2ccccc12)Nc1ccccc1Cl | -21.3% (active)
N#C/C(=C/c1ccc([N+](=O)[O-])cc1)c1nnc(NC(=O)c2ccc(-n3c(=O)[nH]c4ccccc4c3=O)cc2)s1 | 98.5%
COc1cc(/C=C/C(=O)c2cnn(-c3cc(=O)[nH]c4ccc(C)cc34)c2C)cc(OC)c1OC | -77.3% (active)
O=C(c1ccc(O)cc1)C1[C@H](c2ccccc2Br)[C@@H](c2ccccc2)NC12C(=O)Nc1ccccc12 (stereo not given in full) | -36.1% (active)
O=C(CSc1nc2c(c(=O)[nH]1)CCCC2)Nc1ccccc1C(=O)O | 100%
O=C(N=Nc1c(O)[nH]c2ccc(Br)cc12)c1ccc2nc(-c3ccc(Cl)cc3)[nH]c2c1 | -87.7% (active)
O=Cc1cncc(-c2ccc3ncnc(N4CCc5cc(F)c(Cl)cc54)c3c2)c1 | -52.4% (active)
COc1ccc(C(=O)C[n+]2cccc3c4ccccc4ccc32)cc1 | 2.93% (active)
Cn1cc(-c2cc(N)n3nc(-c4c[nH]c5ccccc45)cc3n2)c2cc(Cl)ccc21 | -83.2% (active)
N#C/C(=C/c1ccc(Cl)cc1)c1nnc(NC(=O)c2ccc(-n3c(=O)[nH]c4ccccc4c3=O)cc2)s1 | 34.9%
COc1ccc(-c2cc(-c3ccccc3)c(C#N)c(=O)[nH]2)cc1S(N)(=O)=O | 102%
COc1ccc(-c2nnc3c(/C=C/c4ccc(Br)cc4)nc4ccccc4n23)cc1 | 32.7%
O=C(N/N=C/c1c[nH]c2ccccc12)Nc1ccc(F)c(Cl)c1 | -1.93% (active)
Clc1ccc2c(NCCNC34CC5CC(CC(C5)C3)C4)ccnc2c1 | -92.3% (active)
CCc1ccccc1-c1nc(CN[C@@H]2C[C@@H]3C[C@H]([C@H]2C)C3(C)C)c(C)o1 | -83.4% (active)
O=C(N/N=C/c1ccsc1)c1[nH]c2ccc(Br)cc2c1-c1ccccc1 | -25.6% (active)
Nc1cc(-c2c[nH]c3ccc(Br)cc23)nc2cc(-c3c[nH]c4ccccc34)nn12 | -81.8% (active)
CCCCNC(=S)Nc1ccc(OCc2nc3ccc(Cl)cc3[nH]2)cc1 | 3.25% (active)
Cc1nn(-c2ccccc2)c2nc(C)n(CC(=O)N/N=C/c3cccc([N+](=O)[O-])c3)c(=O)c12 | 93.3%

SMILES | growth
COc1ccc(/C=C/c2nc3ccccc3n3c(-c4cccc([N+](=O)[O-])c4)nnc23)cc1 | -65% (active)
CCOc1ccccc1[C@H]1C(C(=O)c2ccc(Cl)cc2)C2(N[C@@H]1c1ccccc1)C(=O)Nc1ccc(Cl)cc12 (stereo not given in full) | 4.39% (active)
COc1ccc(N=Nc2c(N)nn3c(N)c(C#N)c(-c4ccc(F)cc4)nc23)cc1 | 46.7%
COc1ccc2[nH]cc(-c3cc4nc(-c5cn(C)c6ncc(Br)cc56)cc(N)n4n3)c2c1 | -83.1% (active)
COc1ccc2[nH]cc(-c3cc4nc(-c5cn(C)c6ncccc56)cc(N)n4n3)c2c1 | -75.9% (active)
COC(=O)c1cc(C(=O)C(F)(F)F)n2c3ccccc3c3ccccc3c12 | 60.8%
CN1C(=O)/C(=C/c2ccco2)S/C1=N/c1nccs1 | -13.2% (active)
O=C1Nc2ccccc2/C1=C\c1ccc(OCC(=O)c2ccc(Br)cc2)cc1 | 52.4%
CC(Nc1ncnc2ccc(-c3ccc4oc(N)nc4c3)cc12)c1ccccc1 (stereo not given) | -78.4% (active)
Cn1cc(-c2cc(N)n3nc(-c4c[nH]c5ccc(F)cc45)cc3n2)c2cccnc21 | -92.9% (active)
Cc1cn(-c2cc(NC(=O)c3ccc(C)c(-n4cc(-c5cnc6cccnn56)nn4)c3)cc(C(F)(F)F)c2)cn1 | 99.1%
COc1ccc(-c2cc(C(=O)N=Nc3c(O)[nH]c4ccc(Cl)cc34)c3ccccc3n2)cc1OC | 98.9%
C#CCN(C)CCCOc1ccc(N(CC)C(=O)c2cc(C(C)C)c(O)cc2O)cc1Cl | -46.8% (active)
COC(=O)c1c(C(=O)OC)c2ccc3c4ccccc4ccc3n2c1C(=O)OC | 89.6%
O=C(Cn1c(/C=C/c2ccc([N+](=O)[O-])cc2)nc2ccccc2c1=O)Nc1ccccc1 | 45.4%
COc1ccc(OC)c(Cn2cc(C#N)c(N)c2C(=O)c2ccc(Br)cc2)c1 | 2.73% (active)
O=C(NN1C(=O)/C(=C/C=C/c2ccc([N+](=O)[O-])o2)SC1=S)c1ccc([N+](=O)[O-])cc1 | -79.3% (active)
C/C(=N\Nc1ccc(C(=O)O)cc1)c1cnn(-c2cc(=O)[nH]c3ccc(C)cc23)c1C | 83.2%
O=C(CSc1nc2sc3c(c2c(=O)n1-c1ccc(Cl)cc1)CCCC3)NNC(=O)c1ccc(F)cc1 | 95%
